From PubChem BioAssay
DRD3 agonist: activates the human D3 dopamine receptor | D3R DiscoveRx beta-arrestin cells, luminescence, 90 min | max activation, % | 410,000 compounds, 0.58% hits | AID 652048; in the data active = max activation above about 30%; note: 0% is about no effect
Target sequence (P35462 whole entry, looked up): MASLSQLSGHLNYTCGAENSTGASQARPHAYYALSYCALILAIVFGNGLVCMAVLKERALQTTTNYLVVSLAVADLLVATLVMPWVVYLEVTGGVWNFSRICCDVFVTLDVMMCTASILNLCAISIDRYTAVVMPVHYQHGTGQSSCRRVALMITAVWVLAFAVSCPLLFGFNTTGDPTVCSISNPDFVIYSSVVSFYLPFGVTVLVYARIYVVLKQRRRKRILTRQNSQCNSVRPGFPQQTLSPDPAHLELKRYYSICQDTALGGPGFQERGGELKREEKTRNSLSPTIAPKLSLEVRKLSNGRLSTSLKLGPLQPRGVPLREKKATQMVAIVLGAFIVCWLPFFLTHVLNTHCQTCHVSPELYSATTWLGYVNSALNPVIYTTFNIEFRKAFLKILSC
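Agonist-mode cell screen: cells plated at 1500/well and incubated overnight at 37 °C, then exposed to library compounds for 90 min at 37 °C. Detection reagent was added for 30–60 min at room temperature, and luminescence was read.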
Glioma ERSR ind: inducers of ER stress response in human glioma cells | 420,000 compounds, 0.02% hits | Potency, µM, inactives show top-dose activation, usual class: activators | AID 602332 | U87-MG GRP78 promoter luciferase reporter, 16 h; note: potency is the fitted concentration of half-maximal effect; series mostly up to about 76 µM; % of control where 0% means no effect; nearly all actives have a fitted effect of over 35% in size
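ERSR induction read as luciferase luminescence (Bright-Glo, 10 min at room temperature) in stably transfected human U87-MG glioma cells exposed to compounds for 16 h, using GRP78 as sensor.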
DRD3 antagonist: antagonists of human D3 dopamine receptor. P35462. D3R cells, DiscoveRx beta-arrestin luminescence, antagonist mode; active compounds read low. max response, negative = inhibition, %. 360,000 compounds, 2.5% hits. AID 652054; in the data active = max response below about -50%; inconclusive = no clear call, values can overlap the other calls; note: % is set by controls: 0 for no effect and ±100 for the full control effect
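Cells expressing the human receptor were seeded at 1500 cells/well, incubated overnight at 37 degrees C in 5% CO2, then exposed to library compounds with dopamine controls for 90 minutes at 37 degrees C before luminescent detection.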
Nrf2 activator: Nrf2 pathway activation; AID 624171; Potency, µM (top dose mostly 46.1 µM), without a hit: top-dose activation, actives largely listed as activators; AREc32 ARE-luciferase reporter (MCF7-derived line), luminescence, 24 h; 410,000 compounds, 0.31% hits; note: potency is the fitted concentration of half-maximal effect; % of control where 0% means no effect; nearly all actives have a fitted effect of over 65% in size
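AREc32 cells carrying an ARE-driven firefly luciferase reporter were seeded at 1000 cells/well in OPTI-MEM with 5% FBS, then exposed to compound for 24 hr at 37 deg C. Luminescence was read with Steady-Glo after 30 min at RT.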
* marks the source's active call; other numbers are inactive results; ? = inconclusive; nt = not tested or not shown; [ ] = dose if it differs, or a comment. Hits are enriched below; roughly 3% of the tested compounds scored in any of these assays. Unless noted, calls come from the whole dose curve; as a rule, active = well fitted curve in the direction sought with a large enough effect; inconclusive = small, poorly fitted or top-dose-only effect, or another doubt; inactive = no such curve, though single readings can be large; an effect the other way counts as inactive or inconclusive.

SMILES	DRD3 agonist	Glioma ERSR ind	DRD3 antagonist	Nrf2 activator
CCCCN(CC)CCNC(=O)c1c(C)oc2ncnc(N3CCOCC3)c12	-5	0%	nt	0%
CCCCN(CCCC)C1=C(C(=O)c2ccccc2)N(CC)S(=O)(=O)c2ccccc21	-6	-7%	nt	0%
CN1CCN(C(=O)c2ccc3c(c2)N(Cc2ccc(C(F)(F)F)cc2)C(=O)c2ccccc2S3)CC1	10	-1%	nt	0%
Cc1ccc(C)c2c(C)ccnc12	nt	-2%	nt	nt
CN(C)CCOc1ccccc1Cc1ccccc1 (tested in a mixture with another compound)	-19	-3%	nt	nt
COc1cccc(CNC(=O)c2c(OC)cc(=O)n3c2CCN(C(=O)c2csc(C)n2)CC3)c1	nt	0%	nt	nt
COc1cc(/C=C2\CCCc3c2nc2ccccc2c3C(=O)O)cc([N+](=O)[O-])c1O	-30	-5%	-100*	-1%
CSc1cccc(NC(=S)N(CCCN2CCC(C)CC2)Cc2cccs2)c1	-16	-4%	-76*	4%
Cc1ccc(C(=O)C[n+]2cccc3cccc(O)c32)cc1	nt	-4%	nt	nt
COc1ccc2c(c1)c(=O)c(C(=O)c1ccccc1)cn2CC(=O)Nc1ccc2c(c1)OCO2	-1	-3%	nt	1%
CCCCC(c1nnnn1CC1CCCO1)N1CCN(c2ccccc2)CC1 (configuration not stated)	-3	-1%	8	-1%
CC(C)N(C(=O)[C@H]1C[C@H](CC(=O)NCCN2CCOCC2)C(=O)N2CCc3c([nH]c4ccc(Cl)cc34)[C@]12C)C(C)C	-1	-3%	-53*	11%
CCOC(=O)C1=C(c2ccccc2)N=c2s/c(=C\c3cccc(O)c3)c(=O)n2C1c1cccs1 (configuration not stated)	-10	5%	-12	-1%
O=C(CBr)c1ccc(Oc2ccc(C(=O)C[n+]3ccccc3Cl)cc2)cc1	nt	0%	nt	nt
CC(=O)c1ccc(F)c(-c2cc(C)cc3c2OC(CNC(=O)c2cccnc2)C3)c1 (configuration not stated)	nt	-3%	nt	nt
O=C1c2ccccc2C(=O)N1CC1CO1 (configuration not stated)	63*	-1%	-2	0%
O=C(NCCN1CCC(n2c(=O)[nH]c3ccccc32)CC1)c1cccc2c1-c1ccccc1C2=O	-14	nt	0	-1%
CN(C)CCNC(=O)c1ccc(-n2c(-c3ccccc3)cc3c2CCCC3)cc1	-10	-5%	nt	11µM*
Cc1nc2n(c(=O)c1CCN1CCC(c3noc4cc(F)ccc34)CC1)CCC[C@H]2O	-30	nt	nt	nt
Cc1cc(CNC(=O)CCN2Cc3cc(Cl)ccc3OC(C)C2)nn1C (configuration not stated)	nt	-3%	nt	nt
Cc1cc(C)n(/N=C/c2cc(Cl)cc(Cl)c2O)c(=O)c1	-28	-3%	-77*	0%[9.22 µM]
CCOC(=O)COc1c(OC)cc(Cl)cc1C1Nc2ccccc2C(=O)N1c1ccccc1 (configuration not stated)	0	2%	-59*	-1%
COc1ccccc1Nc1nc(N)nc(CSc2nc(C)cc(C)n2)n1	3	-3%	12	0%
CC1CCN(CCCOc2ccc(OCc3ccccc3)cc2)CC1	0	4%	-70*	3%
COc1ccc(C(=O)Nc2ccc(S(=O)(=O)Nc3nccc(C)n3)cc2)cc1OC	-4	3%	-14	0%
SMILES	DRD3 agonist	Glioma ERSR ind	DRD3 antagonist	Nrf2 activator
CCO[C@H]1OC(C(=O)NC2CC2)=C[C@@H](c2c[nH]c3ccccc23)[C@@H]1CCCO	2	5%	27	1%
C=CC[n+]1cccc2cc(Br)ccc21	nt	0%	nt	nt
Cc1ccc(NC(=O)c2nsc(Cl)c2Cl)cc1	-3	-5%	3	5.6µM*
COc1cccc2nccc(/C=C/c3ccc(N(C)C)cc3)c12	nt	-2%	nt	nt
COc1ccc(-c2nc3ccccc3o2)cc1NC(=O)COc1ccc(C)cc1	nt	-2%	nt	nt
O=C(O)C1CCN(S(=O)(=O)c2cccc3cccnc23)CC1	7	-1%	4	0%
